Our source for the growth inhibition values is PubChem BioAssay (NCI).

The nature of assay [1]: NCI Yeast Anticancer Drug Screen. Data for the rad50 strain (AID 155).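 Note: 0% = growth of vehicle-only cultures of the same strain.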 To be noted: S. cerevisiae rad50 strain growth inhibition, hits give high values; at 50.0 µM unless noted. In short, it runs like this:
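Vehicle-treated cultures provide the reference for the growth inhibition reported for compound-exposed, repair-deficient yeast.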

Assay [2] is described as follows: NCI Yeast Anticancer Drug Screen. Data for the mec2-1 strain (AID 157). To be noted: S. cerevisiae mec2-1 strain, hits give high values; at 50.0 µM unless noted. In short, it runs like this: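 Cells of the genetically defined mec2-1 yeast strain are incubated with test compound. Inhibition of growth is calculated against vehicle-treated controls.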
Assay [3] in a line: NCI Yeast Anticancer Drug Screen. Data for the sgs1 mgt1 strain (AID 161).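 Note: 0% = growth of cultures given vehicle only.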 To be noted: S. cerevisiae sgs1 mgt1 strain, hits give high values; at 50.0 µM unless noted. The gist of the method:
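Mutant yeast exposed to compound; growth scored against vehicle-only wells.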

Assay [4] is described as follows: NCI Yeast Anticancer Drug Screen. Data for the cln2 rad14 strain (AID 165).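 Note: 0% = growth equal to vehicle treated cultures.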 The settings on record: S. cerevisiae cln2 rad14 strain, hits give high values; at 50.0 µM unless noted. In short, it runs like this: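 The screen exposed genetically defined yeast (cln2 rad14) to test compounds and scored growth inhibition relative to vehicle-treated controls.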
Assay [5] can be described thus: NCI Yeast Anticancer Drug Screen. Data for the bub3 strain (AID 167). To be noted: S. cerevisiae bub3 mutant strain, hits give high values; at 50.0 µM unless noted. In short, it runs like this:
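Mutant yeast screening strain plus compound; vehicle-treated cultures serve as the 0% inhibition reference.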

Assay [6] can be described thus: NCI Yeast Anticancer Drug Screen. Data for the mlh1 rad18 strain (AID 175). The settings on record: S. cerevisiae mlh1 rad18 strain growth inhibition, hits give high values; at 50.0 µM unless noted. In short, it runs like this: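 Compound-treated yeast growth, normalised to vehicle controls. Strain bears defined DNA repair mutations.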

This is part of a sample that, as a whole, favours compounds with a hit. Of some 79,000 tested, about 15% had one in any assay. Unmarked numbers belong to inactive results. Active and inactive are the calls of the source. Cut-off read from the data, not from the text of the source: active = growth inhibition above about 70%; inactive = the rest.

For the compound `CC1=NCC[N+]1(CCc1ccccc1)Cc1ccccc1` (stereo unspecified), the growth inhibition in assay [1] is 3.15%; in assay [2], -5%; in assay [3] it was -19.8%; in assay [4], -26.9%; in assay [5] it was -35%; in assay [6] it was -11.7%.
In the case of `COc1cc(C2CC(C)(Nc3ccccc3)Oc3cc4c(cc32)OCO4)cc(OC)c1OC` (stereo unspecified), the growth inhibition is -6.35% in assay [1]; -13.7% in assay [2]; -3.55% in assay [3]; 4.95% in assay [4]; 4.1% in assay [5]; -14.2% in assay [6].
Consider `O=C(O)C(Nc1ccc(Cl)cc1)c1ccccc1` (stereo unspecified), for which the growth inhibition in assay [1] was 1.7%; in assay [2], 3.25%; in assay [3], 18.9%; in assay [4], 6.5%; in assay [5] it was 8.1%; in assay [6], -22.6%.
For the compound `Nc1cnccc1N1CCN(c2cccc3ccccc23)CC1`, the growth inhibition is 99% (active) in assay [1]; 99.3% (active) in assay [2]; 99.2% (active) in assay [3]; 98.8% (active) in assay [4]; 98.4% (active) in assay [5]; 99% (active) in assay [6].
As for `C=CCC1(CN(C)C)CC/C(=C\c2cc(OC)c(OC)c(OC)c2)C1=O` (stereo unspecified), the growth inhibition was -8.7% in assay [1]; -3.15% in assay [2]; -26% in assay [3]; -4.65% in assay [4]; -9.85% in assay [5]; 20.2% in assay [6].
As to `C=C(C#N)CSc1c(Cl)c(Cl)c(Cl)c(Cl)c1Cl`, the growth inhibition was 34.5% in assay [1]; 13% in assay [2]; 9.2% in assay [3]; 17.7% in assay [4]; 16.8% in assay [5]; 62.6% in assay [6].
Regarding `CC(C)CC(NC=O)C(=O)O` (stereo unspecified), the growth inhibition in assay [1] was 11.2%; in assay [2] it was 1.85%; in assay [3], -0.4%; in assay [4], 9.45%; in assay [5] it was -0.3%; in assay [6] it was 8.35%.
As to `c1ccc2nn(C3CCCO3)nc2c1` (stereo unspecified), the growth inhibition in assay [1] was 0.75%; in assay [2], -16.5%; in assay [3] it was -21.9%; in assay [4], -29.4%; in assay [5], 3.15%; in assay [6], -43.5%.
For `Cc1[nH]c(=O)nc2nc3ccc(Cl)cc3c(N(CCO)CCO)c12`, the growth inhibition in assay [1] is -24.3%; in assay [2] it was -20.8%; in assay [3], -12.8%; in assay [4] it was 19.2%; in assay [5] it was 19.9%; in assay [6] it was -8.7%.
Regarding `NCCCc1nonc1C(=O)O`, the growth inhibition in assay [1] is -15.2%; in assay [2] it was -39.4%; in assay [3] it was -3.85%; in assay [4], -4.05%; in assay [5], -7.3%; in assay [6] it was -13.3%.
Take `Cc1ccc2c(N=Nc3ccc(C(=N)N)cc3)ccc(O)c2n1`: the growth inhibition was 99.3% (active) in assay [1]; 99.4% (active) in assay [2]; 99.5% (active) in assay [3]; 98.2% (active) in assay [4]; 99.2% (active) in assay [5]; 99.2% (active) in assay [6].
On to `CC1OCC(O)C(C(O)C(=O)CN(Cc2ccccc2)Cc2ccccc2)O1` (stereo unspecified), for which the growth inhibition is 10.2% in assay [1]; 15.6% in assay [2]; 8.65% in assay [3]; 8.55% in assay [4]; 5.75% in assay [5]; 9.55% in assay [6].
As for `CCN(CC)CCOC(=O)c1ccc(NC(=O)OCCOCCOC(=O)Nc2ccc(C(=O)OCCN(CC)CC)cc2)cc1`, the growth inhibition was -1.8% in assay [1]; -4.3% in assay [2]; 9.25% in assay [3]; -1.1% in assay [4]; -3.1% in assay [5]; 14.7% in assay [6].
As for `CC1(C)OCC[C@@H]1[Si](C)(C)C`, the growth inhibition in assay [1] is 17.6%; in assay [2], 21.6%; in assay [3] it was 14.2%; in assay [4], 2.8%; in assay [5], -3.45%; in assay [6], -19.6%.
On to `COc1ccc(C2=Nc3c(nc(OC)[nH]c3=O)NC(c3ccccc3)C2)cc1` (stereo unspecified), for which the growth inhibition in assay [1] was 12.3%; in assay [2] it was 10.2%; in assay [3], -10.5%; in assay [4], 7.55%; in assay [5], -8.95%; in assay [6], -21.8%.
Take `COC(=O)CCCCC(=O)OC`: the growth inhibition in assay [1] is 35.9%; in assay [2], -0.3%; in assay [3], 15.1%; in assay [4], -1.9%; in assay [5], -9%; in assay [6], 13.4%.
Take `O=C1c2cccc3c([N+](=O)[O-])ccc(c23)C(=O)N1Cc1cccnc1`: the growth inhibition in assay [1] is 99.3% (active); in assay [2], 99.7% (active); in assay [3], 99.5% (active); in assay [4], 99.3% (active); in assay [5], 99.3% (active); in assay [6] it was 99.4% (active).
`CC(C(=O)O)c1ccc(-c2ccccc2)cc1` (stereo unspecified): the growth inhibition in assay [1] is 10.6%; in assay [2], 13.3%; in assay [3] it was -1.85%; in assay [4], -12.2%; in assay [5] it was 1.4%; in assay [6], 7.1%.
As to `Cc1ccc(C)c(Nc2c(C)ccc(C)c2C(=O)O)c1`, the growth inhibition in assay [1] is -5.3%; in assay [2], -1.05%; in assay [3] it was 12.4%; in assay [4] it was 14%; in assay [5], -10.1%; in assay [6] it was -12.6%.
For `CC(CC(=O)c1ccccc1)[N+](=O)[O-]` (stereo unspecified), the growth inhibition is -10.6% in assay [1]; -6.35% in assay [2]; -3.3% in assay [3]; -12.6% in assay [4]; -7.85% in assay [5]; 15.8% in assay [6].
Regarding `Cc1c(Cl)cccc1NC(=O)C(=O)c1c(O)c2ccc(O)cc2oc1=O`, the growth inhibition in assay [1] was 4.8%; in assay [2], 1.25%; in assay [3], -19.1%; in assay [4], 3.45%; in assay [5], -15.6%; in assay [6] it was 5.35%.
